Experimental data: PubChem BioAssay (Tox21)
Results filed as inconclusive are left out. Calls of active or inactive are those of the source. Unless noted, calls come from the whole dose curve; as a rule, active = well fitted curve in the direction sought with a large enough effect in the repeat runs; inconclusive = weak or mixed curves; inactive = flat fitted curve, though single readings scatter.

Experiments:
[1] = qHTS assay to test for compound auto fluorescence at 535 nm (green) in HEK293 cells (AID 720680)
[2] = qHTS assay to test for compound auto fluorescence at 460 nm (blue) in HEK293 cell free culture (AID 720681)
Outline: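 Blue fluorescence (Ex 405/Em 460 nm, triamterene-equivalent) was read immediately after pin transfer of compound or DMSO into medium (DMEM, 10% FBS) without cells.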

[3] = qHTS assay to test for compound auto fluorescence at 535 nm (green) in HEK293 cell free culture (AID 720682)
Outline: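 Each library compound, or DMSO control, is added by pintool to medium alone, comprising DMEM and 10% FBS. Emission at 535 nm following 485 nm excitation is quantified against fluorescein.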

[4] = qHTS assay to test for compound auto fluorescence at 590 nm (red) in HEK293 cell free culture (AID 720683)
Outline: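 Red-channel autofluorescence of compounds in culture medium (DMEM, 10% FBS), no cells, measured at 540/590 nm. Rose Bengal sodium is the reference fluorophore for equivalence.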

[5] = qHTS assay to test for compound auto fluorescence at 590 nm (red) in HepG2 cell free culture (AID 720684)
Outline: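 Steps: dispense MEM/10% FBS medium, no cells; pin compound or DMSO vehicle; read red channel, Ex/Em 540/590 nm. Output given as Rose Bengal sodium equivalents.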

[6] = qHTS assay to test for compound auto fluorescence at 460 nm (blue) in HepG2 cell free culture (AID 720685)
Outline: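 Compound (23 nL) or DMSO pinned into cell-free MEM with 10% FBS; blue fluorescence read at 405/460 nm excitation/emission, expressed as auto-fluorescence equivalency to triamterene.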

[7] = qHTS assay to test for compound auto fluorescence at 535 nm (green) in HepG2 cell free culture (AID 720686)
[8] = qHTS assay to test for compound auto fluorescence at 460 nm (blue) in HepG2 cells (AID 720687)
Outline: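 Blue-channel autofluorescence (Ex/Em 405/460 nm, triamterene-equivalent) was measured after 1 hr compound exposure at 37 C, 5% CO2. Cells were HepG2, plated overnight at 37 C in MEM plus 10% FBS.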

[9] = biological target: Glucocorticoid receptor (Homo sapiens) (UniProt P04150); experiment: qHTS assay to identify small molecule agonists of the glucocorticoid receptor (GR) signaling pathway (AID 720691; active = well fitted activation curve with a large enough effect in the signal ratio in the repeat runs, not every such curve was filed as active; the % refers to the signal ratio)
Glucocorticoid receptor (Homo sapiens), sequence (P04150 whole entry, looked up): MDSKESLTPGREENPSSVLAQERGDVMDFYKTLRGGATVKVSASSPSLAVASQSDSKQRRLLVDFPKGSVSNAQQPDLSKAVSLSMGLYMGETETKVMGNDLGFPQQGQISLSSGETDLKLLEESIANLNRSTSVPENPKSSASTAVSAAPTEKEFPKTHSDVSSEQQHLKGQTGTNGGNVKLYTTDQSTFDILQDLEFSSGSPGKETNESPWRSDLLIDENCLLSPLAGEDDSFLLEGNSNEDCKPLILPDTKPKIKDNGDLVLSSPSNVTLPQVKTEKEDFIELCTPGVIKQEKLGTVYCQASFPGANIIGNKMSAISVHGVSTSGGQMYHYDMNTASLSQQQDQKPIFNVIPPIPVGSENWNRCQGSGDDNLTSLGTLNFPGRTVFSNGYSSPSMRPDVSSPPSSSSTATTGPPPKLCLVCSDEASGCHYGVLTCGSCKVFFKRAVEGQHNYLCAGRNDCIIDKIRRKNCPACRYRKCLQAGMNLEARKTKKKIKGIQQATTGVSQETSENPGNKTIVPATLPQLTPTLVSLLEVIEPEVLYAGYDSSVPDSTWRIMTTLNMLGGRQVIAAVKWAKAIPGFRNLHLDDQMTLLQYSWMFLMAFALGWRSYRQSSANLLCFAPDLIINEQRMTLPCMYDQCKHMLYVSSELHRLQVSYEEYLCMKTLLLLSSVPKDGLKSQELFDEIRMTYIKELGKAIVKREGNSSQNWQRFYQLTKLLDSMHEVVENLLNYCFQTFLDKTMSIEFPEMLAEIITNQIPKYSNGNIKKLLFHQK
Outline: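 Agonist mode in a HeLa line carrying a GRE-controlled beta-lactamase reporter. Compounds act for 18 h at 37 C before a 2 h room-temperature FRET substrate step and fluorescence reading.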

[10] = biological target: Glucocorticoid receptor (Homo sapiens) (UniProt P04150); experiment: qHTS assay to identify small molecule antagonists of the glucocorticoid receptor (GR) signaling pathway (AID 720692; active = well fitted inhibition curve with a large enough effect in the signal ratio in the repeat runs, not every such curve was filed as active; the % refers to the signal ratio)
Outline: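 Cells plated, rested 4 h at 37 C/5% CO2; compounds in DMSO pin-transferred; dexamethasone added to 5 nM final; 18 h at 37 C; B/G FRET substrate added, 2 h room temperature; fluorescence measured.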
% is set by controls: 0 for no effect and ±100 for the full control effect.

CC1(C)CON(Cc2ccccc2Cl)C1=O
inactive: outcome [1] | outcome [2] | outcome [3] | outcome [4] | outcome [5] | outcome [6] | outcome [7] | outcome [8]

CSc1ccc(C(=O)C(C)(C)N2CCOCC2)cc1
inactive: outcome [1] | outcome [2] | outcome [3] | outcome [4] | outcome [5] | outcome [6] | outcome [7] | outcome [8]

COC(=O)c1c(C(F)F)nc(C(F)(F)F)c(C2=NCCS2)c1CC(C)C
inactive: outcome [1] | outcome [2] | outcome [3] | outcome [4] | outcome [5] | outcome [6] | outcome [7] | outcome [8]

ClCC(Cl)Cl
inactive: outcome [1] | outcome [2] | outcome [3] | outcome [4] | outcome [5] | outcome [6] | outcome [7] | outcome [8]

O=[N+]([O-])c1cc(Cl)c(Cl)c(Cl)c1
inactive: outcome [1] | outcome [2] | outcome [3] | outcome [4] | outcome [5] | outcome [6] | outcome [7] | outcome [8]

Nc1c(Br)cc([N+](=O)[O-])cc1[N+](=O)[O-]
inactive: outcome [1] | outcome [2] | outcome [3] | outcome [4] | outcome [5] | outcome [6] | outcome [7] | outcome [8]

Cc1ccccc1CO[C@@H]1C[C@@]2(C(C)C)CC[C@]1(C)O2
inactive: outcome [1] | outcome [2] | outcome [3] | outcome [4] | outcome [5] | outcome [6] | outcome [7] | outcome [8]

CCOP(=O)(OCC)OP(=O)(OCC)OCC
inactive: outcome [1] | outcome [2] | outcome [3] | outcome [4] | outcome [5] | outcome [6] | outcome [7] | outcome [8]

O=NN1CCN(N=O)CC1
inactive: outcome [1] | outcome [2] | outcome [3] | outcome [4] | outcome [5] | outcome [6] | outcome [7] | outcome [8]

CC1=NNC(=O)N(/N=C/c2cccnc2)C1
inactive: outcome [1] | outcome [2] | outcome [3] | outcome [4] | outcome [5] | outcome [6] | outcome [7] | outcome [8]

CC(C)(C)NCC(O)c1cc(Cl)c(N)c(Cl)c1 (stereo not drawn)
inactive: outcome [1] | outcome [2] | outcome [3] | outcome [4] | outcome [5] | outcome [6] | outcome [7] | outcome [8]

CCCCCCI
inactive: outcome [1] | outcome [2] | outcome [3] | outcome [4] | outcome [5] | outcome [6] | outcome [7] | outcome [8]

NC(=O)c1cc([N+](=O)[O-])cc([N+](=O)[O-])c1
inactive: outcome [1] | outcome [2] | outcome [3] | outcome [4] | outcome [5] | outcome [6] | outcome [7] | outcome [8]

CCN(CC)C(C)C(=O)c1ccccc1 (stereo not drawn)
inactive: outcome [1] | outcome [2] | outcome [3] | outcome [4] | outcome [5] | outcome [6] | outcome [7] | outcome [8]

COc1cc(OC)nc(Oc2cccc(Oc3nc(OC)cc(OC)n3)c2C(=O)O)n1
inactive: outcome [1] | outcome [2] | outcome [3] | outcome [4] | outcome [5] | outcome [6] | outcome [7] | outcome [8]

CC1(C(=O)Nc2ccc(O)c(Cl)c2Cl)CCCCC1
inactive: outcome [1] | outcome [2] | outcome [3] | outcome [4] | outcome [5] | outcome [6] | outcome [7] | outcome [8]

OCCSCSCCO
inactive: outcome [1] | outcome [2] | outcome [3] | outcome [4] | outcome [5] | outcome [6] | outcome [7] | outcome [8]

CC(C)(C)OC(=O)c1ncn2c1[C@@H]1CCCN1C(=O)c1c(Br)cccc1-2
inactive: outcome [1] | outcome [2] | outcome [3] | outcome [4] | outcome [5] | outcome [6] | outcome [7] | outcome [8]

CSc1nc(N=[N+]=[N-])nc(NC(C)C)n1
inactive: outcome [1] | outcome [2] | outcome [3] | outcome [4] | outcome [5] | outcome [6] | outcome [7] | outcome [8]

C1CCC(C2CCCCC2)CC1
inactive: outcome [1] | outcome [2] | outcome [3] | outcome [4] | outcome [5] | outcome [6] | outcome [7] | outcome [8]

COC(C)(C)C
inactive: outcome [1] | outcome [2] | outcome [3] | outcome [4] | outcome [5] | outcome [6] | outcome [7] | outcome [8]

NC(=O)O
inactive: outcome [1] | outcome [2] | outcome [3] | outcome [4] | outcome [5] | outcome [6] | outcome [7] | outcome [8]

CC(COc1ccc(Oc2ccccc2)cc1)Oc1ccccn1 (stereo not drawn)
inactive: outcome [1] | outcome [2] | outcome [3] | outcome [4] | outcome [5] | outcome [6] | outcome [7] | outcome [8]

O=[N+]([O-])c1cccc(O)c1
inactive: outcome [1] | outcome [2] | outcome [3] | outcome [4] | outcome [5] | outcome [6] | outcome [7] | outcome [8]

CC(N)=S
inactive: outcome [1] | outcome [2] | outcome [3] | outcome [4] | outcome [5] | outcome [6] | outcome [7] | outcome [8]

CCN(CC)CCOC(=O)C(C)(c1ccccc1)c1ccccc1
inactive: outcome [1] | outcome [2] | outcome [3] | outcome [4] | outcome [5] | outcome [6] | outcome [7] | outcome [8]

COc1cc2c(cc1OC)[C@@]13CCN4CC5=CCO[C@H]6CC(=O)N2[C@H]1[C@H]6[C@H]5C[C@H]43
inactive: outcome [1] | outcome [2] | outcome [3] | outcome [4] | outcome [5] | outcome [6] | outcome [7] | outcome [8]

O=[N+]([O-])c1ccc2c3c(cccc13)CC2
inactive: outcome [1] | outcome [2] | outcome [3] | outcome [4] | outcome [5] | outcome [6] | outcome [7] | outcome [8]

CCOc1nc(C(Cl)(Cl)Cl)ns1
inactive: outcome [1] | outcome [2] | outcome [3] | outcome [4] | outcome [5] | outcome [6] | outcome [7] | outcome [8]

CCOC(=O)CP(=O)(OCC)OCC
inactive: outcome [1] | outcome [2] | outcome [3] | outcome [4] | outcome [5] | outcome [6] | outcome [7] | outcome [8]

CCC(=O)c1ccccc1
inactive: outcome [1] | outcome [2] | outcome [3] | outcome [4] | outcome [5] | outcome [6] | outcome [7] | outcome [8]

COC(=O)COc1ccc(Cl)cc1Cl
inactive: outcome [1] | outcome [2] | outcome [3] | outcome [4] | outcome [5] | outcome [6] | outcome [7] | outcome [8]

C=C(C)[C@@H]1CC=C(C=O)CC1
inactive: outcome [1] | outcome [2] | outcome [3] | outcome [4] | outcome [5] | outcome [6] | outcome [7] | outcome [8]

OC(Cn1cncn1)(c1ccc(F)cc1)c1ccccc1F (stereo not drawn)
inactive: outcome [1] | outcome [2] | outcome [3] | outcome [4] | outcome [5] | outcome [6] | outcome [7] | outcome [8]

COP(=S)(OC)Oc1ccc(S(N)(=O)=O)cc1
inactive: outcome [1] | outcome [2] | outcome [3] | outcome [4] | outcome [5] | outcome [6] | outcome [7] | outcome [8]

CCCSC(=O)N(CCC)CCC
inactive: outcome [1] | outcome [2] | outcome [3] | outcome [4] | outcome [5] | outcome [6] | outcome [7] | outcome [8] | outcome [9]

CCOC(=O)NC(=S)Nc1ccccc1NC(=S)NC(=O)OCC
inactive: outcome [1] | outcome [2] | outcome [3] | outcome [4] | outcome [5] | outcome [6] | outcome [7] | outcome [8] | outcome [9]

CC(=O)CCc1ccc2c(c1)OCO2
inactive: outcome [1] | outcome [2] | outcome [3] | outcome [4] | outcome [5] | outcome [6] | outcome [7] | outcome [8] | outcome [9]

CN1CCN(C(=O)O[C@H]2c3nccnc3C(=O)N2c2ccc(Cl)cn2)CC1
inactive: outcome [1] | outcome [2] | outcome [3] | outcome [4] | outcome [5] | outcome [6] | outcome [7] | outcome [8]

CC(=O)[C@H]1CC[C@H]2[C@@H]3CC[C@H]4C[C@H](O)CC[C@]4(C)[C@H]3C(=O)C[C@]12C
inactive: outcome [1] | outcome [2] | outcome [3] | outcome [4] | outcome [5] | outcome [6] | outcome [7] | outcome [8]

O=C(O)c1cccc(Cl)c1
inactive: outcome [1] | outcome [2] | outcome [3] | outcome [4] | outcome [5] | outcome [6] | outcome [7] | outcome [8]

CCC(C)n1c(=O)[nH]c(C)c(Br)c1=O (stereo not drawn)
inactive: outcome [1] | outcome [2] | outcome [3] | outcome [4] | outcome [5] | outcome [6] | outcome [7] | outcome [8]

C[C@@H]1CN(C2CCC(C#N)(c3ccc(F)cc3)CC2)CC[C@]1(C(=O)O)c1ccccc1 (stereo partly drawn)
inactive: fluorescence, % of fluorescein [1] 0.0038% [at 18.6 µM] | fluorescence, % of fluorescent control [2] -0.0038% [at 18.6 µM] | activity change [3] -0.0185% [at 18.6 µM] | fluorescence, % of fluorescent control [4] 0.238% [at 18.6 µM] | fluorescence, % of Rose Bengal [5] -0.17% [at 18.6 µM] | fluorescence, % of fluorescent control [6] -0.0833% [at 18.6 µM] | fluorescence, % of fluorescein control [7] 0.0942% [at 18.6 µM] | fluorescence, % of fluorescent control [8] -0.0325% [at 18.6 µM] | outcome [9]

CCCSP(=O)(OCC)Oc1ccc(Br)cc1Cl (stereo not drawn)
inactive: outcome [1] | outcome [2] | outcome [3] | outcome [4] | outcome [5] | outcome [6] | outcome [7] | outcome [8]

O=C1OC(c2ccc(O)c(S(=O)(=O)O)c2)(c2ccc(O)c(S(=O)(=O)O)c2)c2c(Br)c(Br)c(Br)c(Br)c21
inactive: outcome [1] | outcome [2] | outcome [3] | outcome [4] | outcome [5] | outcome [6] | outcome [7] | outcome [8] | outcome [9]

Fc1ccc(C2(Cn3cncn3)OC2c2ccccc2Cl)cc1 (stereo not drawn)
inactive: outcome [1] | outcome [2] | outcome [3] | outcome [4] | outcome [5] | outcome [6] | outcome [7] | outcome [8] | outcome [9]

CCCCOC(=O)[C@@H](C)Oc1ccc(Oc2ccc(C#N)cc2F)cc1
inactive: outcome [1] | outcome [2] | outcome [3] | outcome [4] | outcome [5] | outcome [6] | outcome [7] | outcome [8] | outcome [9]

CCCCP(CCCC)CCCC
inactive: outcome [1] | outcome [2] | outcome [3] | outcome [4] | outcome [5] | outcome [6] | outcome [7] | outcome [8]

CCCCCCBr
inactive: outcome [1] | outcome [2] | outcome [3] | outcome [4] | outcome [5] | outcome [6] | outcome [7] | outcome [8]

CCSC(=O)N(CC)C1CCCCC1
inactive: outcome [1] | outcome [2] | outcome [3] | outcome [4] | outcome [5] | outcome [6] | outcome [7] | outcome [8] | outcome [9]

CCCCC(=O)Cl
inactive: outcome [1] | outcome [2] | outcome [3] | outcome [4] | outcome [5] | outcome [6] | outcome [7] | outcome [8] | outcome [9] | Potency [10]
